# Measured values reported in paper PMC7862700, “An all-to-all approach to the identification of sequence-specific readers for epigenetic DNA modifications on cytosine”.
# What was measured:
# Assay in all cases: DAPPL (digital affinity profiling via proximity ligation, sequencing); 10 mM Tris-HCl pH 7.5, 50 mM NaCl, 1 mM DTT, 4% glycerol, room temperature, 30 min; GST-TFs on glutathione beads, 16-mer random dsDNA library, 0.1% formaldehyde crosslink after washing; high values mean tight binding
# Details in all cases: protein: recombinant; tags: N-terminal GST; dsDNA, one strand shown
# FLI1 = biological target: T1, FLI1 (Homo sapiens, UniProt Q01543 1-452)
# T1 sequence: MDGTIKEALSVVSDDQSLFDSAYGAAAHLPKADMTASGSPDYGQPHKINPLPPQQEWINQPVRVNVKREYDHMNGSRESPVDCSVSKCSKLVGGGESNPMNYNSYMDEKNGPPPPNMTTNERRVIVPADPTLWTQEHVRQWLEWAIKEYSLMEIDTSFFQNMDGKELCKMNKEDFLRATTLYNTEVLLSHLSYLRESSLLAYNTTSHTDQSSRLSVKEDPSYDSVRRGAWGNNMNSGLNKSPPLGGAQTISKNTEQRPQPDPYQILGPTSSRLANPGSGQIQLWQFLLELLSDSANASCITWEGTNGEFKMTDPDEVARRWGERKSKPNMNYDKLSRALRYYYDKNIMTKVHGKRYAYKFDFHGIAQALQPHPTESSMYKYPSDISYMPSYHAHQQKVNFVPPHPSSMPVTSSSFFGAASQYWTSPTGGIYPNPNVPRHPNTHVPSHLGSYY
# Procedure, shortened: (§1)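 Human transcription factors fused to GST were expressed in yeast, captured on glutathione beads, given DNA barcodes and pooled with a GST-only negative control. Pools were incubated with 200 nmole of a 16-mer random double-stranded DNA library in Tris/NaCl/DTT/glycerol buffer at room temperature for 30 min. They were then washed, crosslinked with 0.1% formaldehyde, proximity-ligated (BsaI/T4 ligase, 1 h, 37 °C), PCR-amplified and sequenced on an Illumina NextSeq500. Binding signal is each 6-mer's read frequency for a factor divided by its frequency for the GST control.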
# ELK1 = biological target: T2, ELK1 (Homo sapiens, UniProt P19419 1-428)
# T2 sequence: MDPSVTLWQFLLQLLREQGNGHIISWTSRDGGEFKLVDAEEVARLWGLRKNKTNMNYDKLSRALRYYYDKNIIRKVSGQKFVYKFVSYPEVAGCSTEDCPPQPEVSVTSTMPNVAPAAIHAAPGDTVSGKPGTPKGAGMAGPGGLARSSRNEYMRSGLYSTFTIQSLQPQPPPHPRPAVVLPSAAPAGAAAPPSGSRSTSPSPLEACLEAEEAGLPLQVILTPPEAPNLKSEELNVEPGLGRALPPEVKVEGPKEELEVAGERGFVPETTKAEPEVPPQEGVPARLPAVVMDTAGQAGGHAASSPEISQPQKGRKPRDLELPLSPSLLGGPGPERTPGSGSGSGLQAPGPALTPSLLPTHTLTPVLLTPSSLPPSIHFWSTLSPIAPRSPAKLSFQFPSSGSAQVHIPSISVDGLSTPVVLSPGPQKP
# Procedure, shortened: as §1
# GABPA = biological target: T3, GABPA (Homo sapiens, UniProt Q06546 1-454)
# T3 sequence: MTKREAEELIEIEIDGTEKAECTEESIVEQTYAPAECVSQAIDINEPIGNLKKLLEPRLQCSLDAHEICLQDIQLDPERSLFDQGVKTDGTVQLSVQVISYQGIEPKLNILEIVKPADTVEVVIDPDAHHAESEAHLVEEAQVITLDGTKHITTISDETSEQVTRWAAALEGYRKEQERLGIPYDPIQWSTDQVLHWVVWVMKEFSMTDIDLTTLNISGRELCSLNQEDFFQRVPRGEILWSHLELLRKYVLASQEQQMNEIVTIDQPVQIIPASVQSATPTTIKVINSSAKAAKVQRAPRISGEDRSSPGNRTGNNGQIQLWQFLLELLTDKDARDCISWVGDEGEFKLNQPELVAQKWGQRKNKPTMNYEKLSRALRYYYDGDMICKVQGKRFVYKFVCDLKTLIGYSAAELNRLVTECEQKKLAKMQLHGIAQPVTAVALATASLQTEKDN
# Procedure, shortened: as §1
# ERG = biological target: T4, ERG (Homo sapiens, UniProt P11308 1-479)
# T4 sequence: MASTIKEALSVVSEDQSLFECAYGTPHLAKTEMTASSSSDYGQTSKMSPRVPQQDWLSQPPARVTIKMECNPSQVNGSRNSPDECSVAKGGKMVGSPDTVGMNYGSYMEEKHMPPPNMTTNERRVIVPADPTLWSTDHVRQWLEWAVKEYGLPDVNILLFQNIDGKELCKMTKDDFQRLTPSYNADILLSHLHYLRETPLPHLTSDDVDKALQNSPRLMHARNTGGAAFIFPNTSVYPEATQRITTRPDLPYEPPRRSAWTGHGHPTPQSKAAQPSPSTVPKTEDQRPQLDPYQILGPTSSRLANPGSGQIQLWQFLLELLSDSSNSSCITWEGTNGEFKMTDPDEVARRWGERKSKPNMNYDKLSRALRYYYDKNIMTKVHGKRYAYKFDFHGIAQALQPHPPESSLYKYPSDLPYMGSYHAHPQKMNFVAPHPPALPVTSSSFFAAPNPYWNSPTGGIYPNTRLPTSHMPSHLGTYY
# Procedure, shortened: as §1
# ELF1 = ELF1 (Homo sapiens, UniProt P32519 1-619)
# Procedure, shortened: as §1
# EHF = biological target: T5, EHF (Homo sapiens, UniProt Q9NZC4 1-300)
# T5 sequence: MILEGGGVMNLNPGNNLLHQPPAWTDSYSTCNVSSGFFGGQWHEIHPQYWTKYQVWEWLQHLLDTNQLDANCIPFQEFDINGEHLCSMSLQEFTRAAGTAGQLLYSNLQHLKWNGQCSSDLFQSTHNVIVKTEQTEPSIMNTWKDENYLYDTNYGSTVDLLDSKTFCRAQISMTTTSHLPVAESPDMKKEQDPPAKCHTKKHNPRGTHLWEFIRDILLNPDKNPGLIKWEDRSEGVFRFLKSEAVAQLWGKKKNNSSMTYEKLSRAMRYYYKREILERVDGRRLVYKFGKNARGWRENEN
# Procedure, shortened: as §1
# SPI1 = SPI1 (Homo sapiens, UniProt P17947 1-270)
# Procedure, shortened: as §1
# SPIB = SPIB (Homo sapiens, UniProt Q01892 1-262)
# Procedure, shortened: as §1
# ELK3 = biological target: T6, ELK3 (Homo sapiens, UniProt P41970 1-407)
# T6 sequence: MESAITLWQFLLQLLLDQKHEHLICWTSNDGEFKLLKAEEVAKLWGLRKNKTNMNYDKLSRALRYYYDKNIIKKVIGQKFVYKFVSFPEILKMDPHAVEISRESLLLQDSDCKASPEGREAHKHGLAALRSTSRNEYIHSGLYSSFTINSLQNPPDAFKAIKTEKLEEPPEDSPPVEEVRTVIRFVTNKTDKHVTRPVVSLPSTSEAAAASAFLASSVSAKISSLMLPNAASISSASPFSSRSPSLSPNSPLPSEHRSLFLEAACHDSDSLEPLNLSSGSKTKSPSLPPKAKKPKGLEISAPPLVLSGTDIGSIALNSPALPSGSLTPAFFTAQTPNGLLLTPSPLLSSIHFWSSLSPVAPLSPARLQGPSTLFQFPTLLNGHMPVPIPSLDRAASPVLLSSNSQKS
# Procedure, shortened: as §1
# SPIB, sequence (Q01892 whole entry): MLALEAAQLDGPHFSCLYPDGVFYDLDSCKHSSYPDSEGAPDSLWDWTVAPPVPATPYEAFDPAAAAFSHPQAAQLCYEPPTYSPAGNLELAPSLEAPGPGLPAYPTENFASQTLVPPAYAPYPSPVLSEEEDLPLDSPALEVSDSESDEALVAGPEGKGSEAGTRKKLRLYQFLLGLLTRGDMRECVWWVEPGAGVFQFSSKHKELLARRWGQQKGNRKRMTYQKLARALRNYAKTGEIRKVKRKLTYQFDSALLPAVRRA
# ELF1, sequence (P32519 whole entry): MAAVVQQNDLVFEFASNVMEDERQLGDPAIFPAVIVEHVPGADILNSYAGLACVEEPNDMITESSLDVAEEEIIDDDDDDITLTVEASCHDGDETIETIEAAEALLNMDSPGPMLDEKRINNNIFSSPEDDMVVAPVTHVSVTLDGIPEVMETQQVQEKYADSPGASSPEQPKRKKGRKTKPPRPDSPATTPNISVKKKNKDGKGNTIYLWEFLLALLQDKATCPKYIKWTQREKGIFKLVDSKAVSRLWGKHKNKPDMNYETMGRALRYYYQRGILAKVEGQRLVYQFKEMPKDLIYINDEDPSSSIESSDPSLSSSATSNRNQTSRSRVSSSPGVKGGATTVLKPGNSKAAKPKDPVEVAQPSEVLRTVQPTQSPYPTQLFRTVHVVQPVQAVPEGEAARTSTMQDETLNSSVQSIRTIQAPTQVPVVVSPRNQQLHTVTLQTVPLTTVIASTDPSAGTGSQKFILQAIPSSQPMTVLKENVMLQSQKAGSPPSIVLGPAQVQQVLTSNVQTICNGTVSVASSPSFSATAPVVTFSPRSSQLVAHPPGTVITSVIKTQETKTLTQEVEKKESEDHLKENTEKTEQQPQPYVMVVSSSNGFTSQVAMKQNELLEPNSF
sequence,measurement,setting,value
AATGAT,binding signal,FLI1,"1.08 fold enrichment (6-mer frequency, TF over GST control)"
same,binding signal,ELK1,"1.22 fold enrichment (6-mer frequency, TF over GST control)"
same,binding signal,GABPA,"1.15 fold enrichment (6-mer frequency, TF over GST control)"
same,binding signal,ERG,"1.14 fold enrichment (6-mer frequency, TF over GST control)"
same,binding signal,ELF1,"1.19 fold enrichment (6-mer frequency, TF over GST control)"
same,binding signal,EHF,"1.2 fold enrichment (6-mer frequency, TF over GST control)"
same,binding signal,SPI1,"1.16 fold enrichment (6-mer frequency, TF over GST control)"
same,binding signal,SPIB,"1.12 fold enrichment (6-mer frequency, TF over GST control)"
same,binding signal,ELK3,"1.19 fold enrichment (6-mer frequency, TF over GST control)"
